# PMC12864922, “TDP-43 directly inhibits mRNA accumulation in neurites through modulation of mRNA stability”
# Residue numbers refer to the chain shown, from its start. In all, about 9,900 sequences were measured (“r (bound/input frequency ratio)”: median about 0.7, highest 2% from about 6.5 on). What follows is part of a selection rich in the highest values, with near analogues and random picks from the rest.
# B1: ENSMUSG00000004113.103|Cacna1b (ssRNA)
# RNA: GGGAGUUCUACAGUCCGACGAUCGCUUCGAUAUCCGCAUGCUAAUCCUAAGCAGGAGGUAGCUGAGUUGAGAUGGACCCAGCAAAUCCAAAUCCUAUGUCAUGGCCUCCAGCAUCCAGGGUGGGUCCUUGGGACUUUUCUUAGGAGGGACUUUCUGAGCCUCGUGGAGAGUGUGGUUUGUCCAAAUGUGUGGCAUGGGAGAUAGGGUACCCCUGAAAGCAAGGAAAGGAGCCCAGCUGUGGCCUGGUAGCACCUGCCGGCACCAGUGAUCUCACGUCUCUUGUGGUCUUGGAGUCAAAUAGCACUCUUGCGGUCGCACUAGUGUGGAAUUCUCGGGUGUCAAGG
# B2: ENSMUSG00000061578.1429|Ksr2|169:173 (ssRNA)
# RNA: GGGAGUUCUACAGUCCGACGAUCGCUUCGAUAUCCGCAUGCUAAGAUCUGUCUUGCUCUCUGUCUCUCUCACUCAUUGCCAACAUGUUGCUGGGAAAGAAUAUUUGAUUUAGAUGCCAAUCAGGAAGGCAAGUAGGAUGGAUGGAUGAGUGAGUGGAUAGGUAGGUAUAUAAAUGGAUGGAUGGGUGAUGGAUGGGUAAAUGAAUGGAUAGCAUACUGAAUGAAUGGAUGAUGGAUGAAUGGAUGGGUAGGUGGGUAGAUAGGUAUAUGAAUGAAUGGAUGAAUGGAUGGGUGAAUGGAUGGACUCUUGCGGUCGCACUAGUGUGGAAUUCUCGGGUGUCAAGG
# B3: ENSMUSG00000035279.28|Ssc5d (ssRNA)
# RNA: GGGAGUUCUACAGUCCGACGAUCGCUUCGAUAUCCGCAUGCUACAUUACCACCAGUAAGGGUCAUGGCUUGUGAGCCACCUGCCUUGGUGGAGCUGGUAGGUGCUGUGAGGGAGGUGGGUGACCAGCUGCAGAGACUGACCUGGGUCCUGGAGCAGGACCGGCAGGAGCGCCAAGUCCUGGCACUGGGCCUAGCCCAGUUGGUAGAGGCUGCUCAGGGGUUGGGGCAGCUGAGUGAGACUGUAAAGAGGCUAGCAGAGGUGGCCUGGCCCCCCAGCACUCCUGUGCCCAUGACCACCACCACACUCUUGCGGUCGCACUAGUGUGGAAUUCUCGGGUGUCAAGG
# B4: ENSMUSG00000031028.488|Tub|93:99;130:136 (ssRNA)
# RNA: GGGAGUUCUACAGUCCGACGAUCGCUUCGAUAUCCGCAUGCUAAGGAGGAGCUGAGAUGUGCACCCUUUUAAAUGAACAUGGGGUGGUGAUGGUGCCUUAACAAUCUUGACACUAAGGUGAAGCAAGCAAGUAAGCACACACCCUCUGGGAAGACAGGAGUCGGAAGCCAAGCACACACGCAACAGUCUGGAAGAGAGCUUUUGGUAAUCAUACCGUCUUCAGUGACAAGGCAACAAUGCUGUAAAGUGGGUUUGUUUGGUUUUGUUUUUUCUUUCUCUUUUAUGGAAAUGGCAGGUCUAUUUCUCUUGCGGUCGCACUAGUGUGGAAUUCUCGGGUGUCAAGG
# B5: ENSMUSG00000032194.180|Kank2|82:88;185:189 (ssRNA)
# RNA: GGGAGUUCUACAGUCCGACGAUCGCUUCGAUAUCCGCAUGCUAUGGCCUCAGAGCACUCCCAGAACUAGCUUAAAGUGACAGGCUUUGCUGAAAUCCAAAGGGACAAAAGAGUAGUUUUAUGUUACACACAUUGUUUUUAAUGCCCUGGAGCUCCUGCUGGUGACAGGAGAGACAGACAGGCUGCACCUUUCUCUAACUGGGGUUCCUUUCUGGCCCCAGGAUCUCACACACGUUCGUGGGGGGAUUUUGUUGUUGUUUCUUUGUUUCUUUUCUUCAUAAAGAAGAAAAAGGAAACAACUUCUCUCUUGCGGUCGCACUAGUGUGGAAUUCUCGGGUGUCAAGG
# B6: ENSMUSG00000061578.618|Ksr2 (ssRNA)
# RNA: GGGAGUUCUACAGUCCGACGAUCGCUUCGAUAUCCGCAUGCUAGUGGCUUGCCUGGCUGGCCUGUGAUAUAGUGGACUGUCUUAGUGAUCGGACUUCAGGGAGCAACCUAUAGGAAAUGCAAAGGCUUAGAGGGGACGGACAGCUCCCUGACCCUGGAUGGCCAGGAAUGGUGCUAGCUAGGGUGUGAGCCAAGCCCUUGAGGCUACUGUGAGUUAUGAGAUGUGUCCAACCCUCAGCCCACAGACUGCAUAUGCCCCAGGACAGCUGUGAAGGUGACCCAAUACAAAAUCGUAAACUAACUUCUCUUGCGGUCGCACUAGUGUGGAAUUCUCGGGUGUCAAGG
# B7: ENSMUSG00000061578.593|Ksr2 (ssRNA)
# RNA: GGGAGUUCUACAGUCCGACGAUCGCUUCGAUAUCCGCAUGCUAUCUGGGAUAAAAAAAAAAAGUCAAAAGAAAUAAAAUAUGAUUCAGGCAAAUUCAAUGCAACUCAAAAUUUCCACCAAUCCCAUAUUGUCCCUAGCAAUGACAAAAUUAUUUGCAAGACAGACCCUGUGACCUGUAGAGGCAAAAUAUAUGGUGGCUUGCCUGGCUGGCCUGUGAUAUAGUGGACUGUCUUAGUGAUCGGACUUCAGGGAGCAACCUAUAGGAAAUGCAAAGGCUUAGAGGGGACGGACAGCUCCCUGACCCUCUUGCGGUCGCACUAGUGUGGAAUUCUCGGGUGUCAAGG
# B8: ENSMUSG00000061578.1182|Ksr2 (ssRNA)
# RNA: GGGAGUUCUACAGUCCGACGAUCGCUUCGAUAUCCGCAUGCUAUGUCCUCGGGUGUCUCUGCUGUAUAUAGGCCAGUCACAAGCCCUUCUAAAAGCCUGCUCUUGUCUGCUUUUGUUUCUCCACCAUGCCCCCUGCCACCUCUUCUGACAGUGCUCAGAUUUAUCAGCCACCUGACCCACAGACCCAUAUGGACACACUAGAAAGCCCAUCCUAGGUCUUUCCAUGGUCUCUCACACCCCUGUCCCCGUCCCCUCCACCCCCCGGCAGCAUGCUUCACUCUAUGAAUGAGCCGCUGGGAUAUUCUCUUGCGGUCGCACUAGUGUGGAAUUCUCGGGUGUCAAGG
# B9: ENSMUSG00000061578.1467|Ksr2|36:40 (ssRNA)
# RNA: GGGAGUUCUACAGUCCGACGAUCGCUUCGAUAUCCGCAUGCUAUGAAUGGAUGAAUGGAUGGGUGAAUGGAUGGAUAGCAUACUGAAUAAAUGGAUGGAUGGAUGGAUUGAUUUGUGAAUGAAUGGAUGAAUGGAUGGGUAGGUGGGUGGAUGCAUAGGCAAGUAGAUGAAUGAAUAUGUGGGUAGAAGGGUGAGUGGGUGGAUGAAUGGAUGGAUAGGUUGGUAGGUUAAUGUAUUCGUGGAUGGGUGAAUGGAUGGAUGGAUAGAUAGAUGGGAAGGUGGAUGGACAGAUGGAUGGAUGGACUCUUGCGGUCGCACUAGUGUGGAAUUCUCGGGUGUCAAGG
# B10: ENSMUSG00000061578.1469|Ksr2|24:28 (ssRNA)
# RNA: GGGAGUUCUACAGUCCGACGAUCGCUUCGAUAUCCGCAUGCUAUGGAUGGGUGAAUGGAUGGAUAGCAUACUGAAUAAAUGGAUGGAUGGAUGGAUUGAUUUGUGAAUGAAUGGAUGAAUGGAUGGGUAGGUGGGUGGAUGCAUAGGCAAGUAGAUGAAUGAAUAUGUGGGUAGAAGGGUGAGUGGGUGGAUGAAUGGAUGGAUAGGUUGGUAGGUUAAUGUAUUCGUGGAUGGGUGAAUGGAUGGAUGGAUAGAUAGAUGGGAAGGUGGAUGGACAGAUGGAUGGAUGGAUAGAUAGAUGGACUCUUGCGGUCGCACUAGUGUGGAAUUCUCGGGUGUCAAGG
# B11: ENSMUSG00000061578.1465|Ksr2|48:52 (ssRNA)
# RNA: GGGAGUUCUACAGUCCGACGAUCGCUUCGAUAUCCGCAUGCUAUAGGUAUAUGAAUGAAUGGAUGAAUGGAUGGGUGAAUGGAUGGAUAGCAUACUGAAUAAAUGGAUGGAUGGAUGGAUUGAUUUGUGAAUGAAUGGAUGAAUGGAUGGGUAGGUGGGUGGAUGCAUAGGCAAGUAGAUGAAUGAAUAUGUGGGUAGAAGGGUGAGUGGGUGGAUGAAUGGAUGGAUAGGUUGGUAGGUUAAUGUAUUCGUGGAUGGGUGAAUGGAUGGAUGGAUAGAUAGAUGGGAAGGUGGAUGGACAGACUCUUGCGGUCGCACUAGUGUGGAAUUCUCGGGUGUCAAGG
# B12: ENSMUSG00000061578.1472|Ksr2|6:10 (ssRNA)
# RNA: GGGAGUUCUACAGUCCGACGAUCGCUUCGAUAUCCGCAUGCUAGAUAGCAUACUGAAUAAAUGGAUGGAUGGAUGGAUUGAUUUGUGAAUGAAUGGAUGAAUGGAUGGGUAGGUGGGUGGAUGCAUAGGCAAGUAGAUGAAUGAAUAUGUGGGUAGAAGGGUGAGUGGGUGGAUGAAUGGAUGGAUAGGUUGGUAGGUUAAUGUAUUCGUGGAUGGGUGAAUGGAUGGAUGGAUAGAUAGAUGGGAAGGUGGAUGGACAGAUGGAUGGAUGGAUAGAUAGAUGGACAGGUGGUUGGUGGAUAACUCUUGCGGUCGCACUAGUGUGGAAUUCUCGGGUGUCAAGG
# B13: ENSMUSG00000061578.1463|Ksr2|60:64 (ssRNA)
# RNA: GGGAGUUCUACAGUCCGACGAUCGCUUCGAUAUCCGCAUGCUAUAGGUGGGUAGAUAGGUAUAUGAAUGAAUGGAUGAAUGGAUGGGUGAAUGGAUGGAUAGCAUACUGAAUAAAUGGAUGGAUGGAUGGAUUGAUUUGUGAAUGAAUGGAUGAAUGGAUGGGUAGGUGGGUGGAUGCAUAGGCAAGUAGAUGAAUGAAUAUGUGGGUAGAAGGGUGAGUGGGUGGAUGAAUGGAUGGAUAGGUUGGUAGGUUAAUGUAUUCGUGGAUGGGUGAAUGGAUGGAUGGAUAGAUAGAUGGGAAGGCUCUUGCGGUCGCACUAGUGUGGAAUUCUCGGGUGUCAAGG
# B14: ENSMUSG00000061578.1466|Ksr2|42:46 (ssRNA)
# RNA: GGGAGUUCUACAGUCCGACGAUCGCUUCGAUAUCCGCAUGCUAUAUGAAUGAAUGGAUGAAUGGAUGGGUGAAUGGAUGGAUAGCAUACUGAAUAAAUGGAUGGAUGGAUGGAUUGAUUUGUGAAUGAAUGGAUGAAUGGAUGGGUAGGUGGGUGGAUGCAUAGGCAAGUAGAUGAAUGAAUAUGUGGGUAGAAGGGUGAGUGGGUGGAUGAAUGGAUGGAUAGGUUGGUAGGUUAAUGUAUUCGUGGAUGGGUGAAUGGAUGGAUGGAUAGAUAGAUGGGAAGGUGGAUGGACAGAUGGAUGCUCUUGCGGUCGCACUAGUGUGGAAUUCUCGGGUGUCAAGG
# B15: ENSMUSG00000061578.1469|Ksr2 (ssRNA)
# RNA: B10 RNA with C67G, A68U, U69A, A70U, C71G
# B16: ENSMUSG00000061578.1468|Ksr2|30:34 (ssRNA)
# RNA: GGGAGUUCUACAGUCCGACGAUCGCUUCGAUAUCCGCAUGCUAGAUGAAUGGAUGGGUGAAUGGAUGGAUAGCAUACUGAAUAAAUGGAUGGAUGGAUGGAUUGAUUUGUGAAUGAAUGGAUGAAUGGAUGGGUAGGUGGGUGGAUGCAUAGGCAAGUAGAUGAAUGAAUAUGUGGGUAGAAGGGUGAGUGGGUGGAUGAAUGGAUGGAUAGGUUGGUAGGUUAAUGUAUUCGUGGAUGGGUGAAUGGAUGGAUGGAUAGAUAGAUGGGAAGGUGGAUGGACAGAUGGAUGGAUGGAUAGAUACUCUUGCGGUCGCACUAGUGUGGAAUUCUCGGGUGUCAAGG
# Target: TDP-43 (Homo sapiens, UniProt Q13148 1-414)
# Test: RNA Bind-n-Seq with designed 260-mer pool; 25 mM Tris-HCl, 150 mM KCl, 3 mM MgCl2, BSA (printed 500 mg/mL), 20 units/mL SUPERase IN; pH not stated; 500 nM RNA pool, 1 h, 4 C; TDP-43 5, 50, 500 nM; high values mean tight binding
# Conditions: protein: recombinant; tags: SBP (GST cleaved off with PreScission; pGEX-GST-SBP)
# Method in brief: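 The incubation lasted 1 h at 4 °C and used 500 nM of an in vitro-transcribed 260-nt 3′ UTR oligo pool with recombinant SBP-tagged TDP-43 at 5, 50 or 500 nM immobilized on streptavidin beads. It took place in 25 mM Tris-HCl, 150 mM KCl, 3 mM MgCl2, BSA and SUPERase IN. Bound RNA was washed, eluted with biotin, converted to cDNA, PCR-amplified and sequenced to give R, each oligo's normalized abundance in the bound sample divided by that in input. Two independent protein batches provided the duplicates.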
# Chain of TDP-43 (Q13148 whole entry): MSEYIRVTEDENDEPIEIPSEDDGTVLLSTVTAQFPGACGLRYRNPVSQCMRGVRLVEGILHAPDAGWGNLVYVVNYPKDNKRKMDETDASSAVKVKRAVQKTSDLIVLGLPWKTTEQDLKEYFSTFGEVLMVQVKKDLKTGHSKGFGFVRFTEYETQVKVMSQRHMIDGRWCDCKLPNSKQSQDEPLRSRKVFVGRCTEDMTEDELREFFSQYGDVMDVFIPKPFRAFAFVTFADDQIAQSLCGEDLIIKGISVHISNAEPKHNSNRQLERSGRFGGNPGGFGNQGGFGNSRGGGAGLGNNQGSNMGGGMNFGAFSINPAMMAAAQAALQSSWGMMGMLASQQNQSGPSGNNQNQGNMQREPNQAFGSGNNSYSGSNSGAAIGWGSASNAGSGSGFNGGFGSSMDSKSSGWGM
row,Binder,binding signal
1,B1,1.15 R (bound/input frequency ratio)
2,B2,5.89 R (bound/input frequency ratio)
3,B3,0.915 R (bound/input frequency ratio)
4,B4,0.906 R (bound/input frequency ratio)
5,B5,0.125 R (bound/input frequency ratio)
6,B6,0.616 R (bound/input frequency ratio)
7,B7,0.762 R (bound/input frequency ratio)
8,B8,0.904 R (bound/input frequency ratio)
9,B9,6.51 R (bound/input frequency ratio)
10,B10,12.1 R (bound/input frequency ratio)
11,B11,5.93 R (bound/input frequency ratio)
12,B12,5.45 R (bound/input frequency ratio)
13,B13,4.6 R (bound/input frequency ratio)
14,B14,6.95 R (bound/input frequency ratio)
15,B15,5.88 R (bound/input frequency ratio)
16,B16,8.93 R (bound/input frequency ratio)
